KDM5B inh: blocks human KDM5B histone demethylase activity; 220,000 tested, 2.6% active; KDM5B demethylase, FDH-coupled NADH fluorescence (FDH is formaldehyde dehydrogenase); Q9UGL1; AID 1347165; Potency, µM (top dose mostly 57.7 µM), hits mostly inhibitors; active = well fitted inhibition curve with a large enough effect; note: 0% is about no effect; nearly all actives have a fitted effect of over 70% in size
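Measured: NADH fluorescence change, 30 min, RT. System: KDM5BΔAP 200 nM final, H3K4me3 peptide, α-KG, Fe(II), ascorbate, NAD⁺ plus FDH, pH 7.5 HEPES. Compounds: titrated, 10 min pre-incubation with enzyme.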
An asterisk follows results filed as active; i = inactive. The full list was thinned out, with hits kept by preference. Potency is the fitted concentration of half-maximal effect.

SMILES	KDM5B inh
CC(O)CNc1ccc(-c2nc(CCCc3ccccc3)no2)cn1 (centres undefined)	i
Cc1ccsc1-c1[nH]nc2ncc(-c3cccc(CO)c3)nc12	i
O=C(c1ccc(Cl)nc1)N1CCC(N2CCCCCC2=O)CC1	i
COc1ccc(-c2noc(CCC(=O)Nc3ccc(C)cn3)n2)cc1OC	i
CCOC(=O)C(Cc1ccc(C(F)(F)F)cc1)(NC(C)=O)C(=O)OCC	i
O=C(NCc1ccc2c(c1)OCO2)c1nc(-c2ccc(Cl)cc2Cl)c2ccccn12	20µM*
CN(C(=O)CSc1ccc2c(c1)OCCCO2)c1ccccc1	i
O=c1[nH]c2ccc(S(=O)(=O)Nc3c(NC4CCCCC4)c4ccccc4oc3=O)cc2o1	i
O=C1Nc2ccccc2CCC1n1nc(-c2ccc(Cl)cc2)ccc1=O (centres undefined)	i
COc1cncc(-c2cn(C)c(=O)n3cc(CNc4ccccc4)nc23)c1	i
Cc1cc(CN(C)c2ccc(-c3nc(COc4ccccc4)no3)cn2)on1	35.5µM*
Cc1ccc(N(CC(=O)NCC2CCCO2)S(=O)(=O)c2ccc(C)cc2)cc1 (centres undefined)	i
CN(C)c1cccc(-c2nccc3c(=O)cc(N(C)C4CCOCC4)oc23)c1	28.2µM*
O=C(NCc1cccnc1)c1cc(-c2cnccc2Cl)c2cccn2n1	i
COc1cc(NC(=O)CCc2c[nH]c3ccccc23)cc(OC)c1OC	i
CCOc1cccc(CNCC2CCCO2)c1 (centres undefined)	i
CCOc1ccccc1C(=O)N[C@@H]1CN(c2ccncn2)C[C@H]1CO	i
CCCCOc1ccc2c(=O)c(Oc3ccccc3)c(C)oc2c1	i
Cc1ccc(NC(=O)CCCc2cccs2)c(F)c1	i
CC(C)(C)NC(=O)N1CCCN(c2ccc(C(F)(F)F)cn2)CC1	i
COc1cccc(-c2cc3c(=O)n(CC(O)c4cccc(C#N)c4)ccn3n2)c1 (centres undefined)	22.4µM*
CN1CC(=O)N(C2CCCNCC2)Cc2c1ncnc2N1CCN(c2ccccn2)CC1 (centres undefined)	79.4µM*
CC(C)C(Br)C(=O)Nc1ccc(Cl)c(Cl)c1 (centres undefined)	i
COCC1CN(C)CC12CCN(Cc1ccc(F)c(Cl)c1)CC2 (centres undefined)	28.2µM*
COc1ccc(Cn2c(C3CCN(C(=O)c4cc(Cl)ccc4F)CC3)n[nH]c2=O)cc1	i
SMILES	KDM5B inh
COc1cccc(Nc2ncc(-c3cccnc3)c3c2OCC3)c1	31.6µM*
O=c1ncn(CC2CC2)c2ccc(-c3ccc(Cl)cc3)nc12	39.8µM*
COC(=O)C1=CN(Cc2ccc(OC)cc2)C=C(C(=O)OC)C1c1ccccc1OCc1ccccc1	i
COc1cc(C(=O)/C=C/c2ccc(SC)cc2)ccc1O	i
COc1ccc(CN2Cc3[nH]cnc3C[C@H]2C(=O)NC2CCCCC2)c2ccccc12	35.5µM*
O=C(Cn1c(=O)nc(-c2ccccc2)c2ccccc21)NCCc1ccc(Cl)cc1	i
COc1ccc2c(CCNC(=O)c3ccccc3F)c[nH]c2c1	i
CN(C)C(=O)C1CN(C(=O)COc2ccccc2)CC12CCOCC2 (centres undefined)	i
CN(C)C(=O)Cc1c[nH]c2ncc(-c3cnn(C)c3)cc12	39.8µM*
Cc1cc(C)cc(N2CCC(NC(=O)c3ccc(Cl)s3)C2=O)c1 (centres undefined)	i
O=C(NC1CC1)c1ccc2c(c1)N(Cc1ccccc1)C(=O)CS2=O (centres undefined)	i
CN1CCC(N(C)CCN(C)C(=O)Nc2ccc(C(F)(F)F)cc2)CC1	i
O=C(N1CCN(c2ccccn2)CC1)C1(c2ccc(Cl)cc2)CCOCC1	79.4µM*
CNCCN1C(=O)CC[C@H]2CN(c3nc4cc(C)ccc4o3)CC[C@H]21	i
CCN(CC)S(=O)(=O)c1ccc(NC(=O)Cc2nn(C)c(=O)c3ccccc23)cc1	i
Clc1ccc(Nc2cnc3ccc(-c4ccccc4)nn23)nc1	i
CCc1ccc(C(NC(=O)Cn2nc(C)c3ccccc3c2=O)C(C)C)cc1 (centres undefined)	i
COc1ccc(NC(=O)NC[C@@H]2C=C(C)[C@H](CC(=O)NCCN(C)C)C[C@H]2C(C)C)cc1	i
COc1cccc(CC(=O)NCCn2ccn3nc(-c4ccc(C)cc4C)cc3c2=O)c1	i
O=C(Nc1ccc(C23CC4CC(CC(C4)C2)C3)cc1)c1cccc(Cl)c1	i
COc1ccc(C(=O)NCc2nnc3c(-c4nc(C(C)C)no4)cccn23)cc1F	31.6µM*
Cn1ncc(C(=O)NCc2cccnc2)c1-n1cccc1	i
Cc1cc2oc(C(=O)NCC(c3cccs3)N(C)C)cc(=O)c2cc1Cl (centres undefined)	i
Cc1nc(CC(=O)Nc2ccc(C)c(C)c2)cs1	i
CN(C)c1ccc(NC(=O)c2ccc3ccccc3c2)cc1	i
SMILES	KDM5B inh
CC(C)NC(=O)c1cn(C)nc1-c1ccc2c(c1)OCCCO2	i
Cc1ccc(-c2cccc(COc3cnc4c(ccn4CC(=O)O)c3)c2)cc1	35.5µM*
Cc1c(C(=O)N2CCOCC2)cnn1-c1ccccc1F	i
CCCCCCOc1ccccc1/C=N/N=C(N)N	i
O=[S+]1([O-])NCC2(CCCN(CC3CC3)C2)Nc2ccccc21 (centres undefined)	i
Cc1nc(C(C)C)ncc1C(=O)N1CCC2(CCCN(C)C2=O)C1 (centres undefined)	i
COc1ccc(CNC(=O)[C@@H]2Cc3nc[nH]c3CN2C(=O)NC2CCCCC2)cc1	31.6µM*
Cc1ccc(S(=O)(=O)N(C)Cc2ccccc2)cc1C(=O)N1CCCCC1	i
CC(C)CCN1CCC2(CC1)OC(=O)N(Cc1ccc(O)cc1)C2(C)c1ccccc1 (centres undefined)	i
COc1ccc(C2Cn3cnc(-c4nc(-c5ccc6c(c5)OCO6)no4)c3CO2)cc1 (centres undefined)	14.1µM*
C[S+](=O)([O-])c1ccc(-c2nc(C(=O)NCCc3ccc(Cl)cc3)n3ccncc23)cc1	79.4µM*
N#C/C(=C\c1cccn1-c1ccccc1)c1ccccc1	i
O=C(NCc1ccc2c(c1)OCO2)c1ccc(CN2CCc3ccccc3C2)cc1	i
Cc1ccc(-c2nnn(Cc3ncc(-c4ccccc4)o3)n2)cc1	i
CNC(=S)NCCSCc1ccccc1F	i
CCCc1noc(-c2cccn3c(CNC(=O)C4CCC4)nnc23)n1	28.2µM*
O=C(O)CCC(=O)N1Cc2[nH]cnc2C[C@H]1c1nc(-c2ccc(OC(F)(F)F)cc2)no1	i
CCc1nc2c(=O)n(CC(=O)NCc3cccnc3)nc(C)c2s1	i
Cc1nc(-c2cccc(Cl)c2)n(CC(=O)Nc2ccc(F)cc2)c(=O)c1CCO	i
CC(=O)c1cccc(NC(=O)C2(c3cccc(Br)c3)CCCC2)c1	i
COc1ccccc1N1CCN(Cc2cc(=O)oc3ccc(Cl)cc23)CC1	i
CCN1CCN(CCNC(=O)c2cn3ccnc(-c4ccc(OC)cc4)c3n2)CC1	28.2µM*
COc1ccccc1CNC(=O)c1cc(C)nc2ccccc12	i
S=C(NCCc1c[nH]c2ccccc12)Nc1cccc(Cl)c1	i
COC(=O)CNC(=O)C(C)(C)c1ccccc1	i
SMILES	KDM5B inh
CC(C)(C)NC(=O)c1cc(-c2ccc(Cl)cc2)nc2ccccc12	i
O=C(COc1ccc(F)cc1)NCC(=O)N1CCN(c2ccccn2)CC1	25.1µM*
Cc1cc(C)cc(N(CC(=O)NC(C(C)C)C(C)C)S(=O)(=O)c2ccccc2)c1	i
CC(=O)c1ccc(NC(=O)Cn2nc(-n3nc(C)cc3C)ccc2=O)cc1	i
O=c1[nH]nc(SCc2ncc(-c3ccccc3)o2)n1CCc1ccccc1	i
CC(C)CCn1c(SCC(=O)Nc2ccccc2)nc2c1c(=O)[nH]c(=O)n2C	i
